Results: PubChem BioAssay AID1159580 (chemical genetic matrix, 2015)
Values joined by “and” are separate entries in the source; they are usually repeats but may differ in a detail not shown here. Identical values can stand only once. Out of some 5,500 compounds screened, about 2,000 (36%) were called active. Roughly 18% stayed inconclusive and do not appear here. Cut-off read from the data, not from the text of the source: active = normalized growth mostly below about 0.91 (no sharp cut-off); inconclusive = no clear call, values can overlap the other calls; inactive = mostly above about 0.92. The list shows a part of the results.

Test: chemical genetic growth profiling, strain panel (AID 1159580);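 note: tested at 20 µM; growth read once vehicle control cultures reached saturation at 30 °C; 1 = growth at the plate median or of vehicle wells; lower values mean less growth of the strain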
Details: S. cerevisiae deletion strains, growth OD

Measured: normalized growth

CCN(CC)CCOC(=O)C(c1ccccc1)c1ccccc1
inactive: locus YAL013W, strain DEP1, hits give low values 0.982 | locus YAL021C, strain ccr4, hits give low values 0.964 | locus YAL026C, strain drs2, hits give low values 0.975 | locus YAL030W, strain snc1, hits give low values 0.948 | locus YBL061C, strain skt5, hits give low values 0.965 | locus YBR009C, strain hhf1, hits give low values 0.99 | locus YBR021W, strain FUR4, hits give low values 0.989 | locus YBR023C, strain chs3, hits give low values 0.957 | locus YBR171W, strain sec66, hits give low values 0.971 | locus YBR229C, strain ROT2, hits give low values 1 | locus YBR231C, strain swc5, hits give low values 0.967 | locus YBR279W, strain paf1, hits give low values 0.971 | locus YCL011C, strain gbp2, hits give low values 0.948 | locus YCL016C, strain dcc1, hits give low values 0.987 | locus YCL029C, strain bik1, hits give low values 0.979 | locus YCL069W, strain vba3, hits give low values 0.976 | locus YCR088W, strain abp1, hits give low values 0.968 | locus YDL005C, strain med2, hits give low values 0.958 | locus YDL035C, strain GPR1, hits give low values 0.988 | locus YDL040C, strain nat1, hits give low values 0.972 | locus YDL074C, strain BRE1, hits give low values 1.01 | locus YDL101C, strain DUN1, hits give low values 0.995 | locus YDL134C, strain PPH21, hits give low values 0.997 | locus YDL185W, strain tfp1, hits give low values 0.96 | locus YDL192W, strain arf1, hits give low values 0.989 | locus YDR001C, strain nth1, hits give low values 0.964 | locus YDR069C, strain doa4, hits give low values 0.936 | locus YDR101C, strain arx1, hits give low values 1.01 | locus YDR137W, strain rgp1, hits give low values 0.994 | locus YDR159W, strain sac3, hits give low values 0.947 | locus YDR162C, strain NBP2, hits give low values 0.961 | locus YDR195W, strain ref2 0.889 | locus YDR297W, strain sur2, hits give low values 0.974 | locus YDR318W, strain mcm21, hits give low values 0.986 | locus YDR334W, strain swr1, hits give low values 0.943 | locus YDR335W, strain msn5, hits give low values 0.976 | locus YDR388W, hits give low values 1 | locus YDR392W, strain spt3, hits give low values 1.01 | locus YDR502C, strain sam2, hits give low values 1 | locus YEL003W, strain gim4, hits give low values 0.972 | locus YEL037C, strain rad23, hits give low values 0.973 | locus YEL061C, strain CIN8 (second series), hits give low values 0.957 | locus YEL061C, strain CIN8, hits give low values 0.987 | locus YER015W, strain faa2, hits give low values 0.984 | locus YER016W, strain bim1, hits give low values 0.976 | locus YER110C, hits give low values 0.968 | locus YER111C, strain swi4, hits give low values 0.957 | locus YER155C, strain BEM2 (second series), hits give low values 0.951 | locus YER155C, strain BEM2, hits give low values 1.01 | locus YER167W, strain BCK2, hits give low values 0.993 | locus YFR010W, strain ubp6, hits give low values 0.959 | locus YGL078C, strain dbp3, hits give low values 0.987 | locus YGL086W, strain mad1, hits give low values 0.995 | locus YGL167C, strain pmr1, hits give low values 0.962 | locus YGL173C, strain kem1, hits give low values 0.98 | locus YGL227W, strain vid30, hits give low values 0.961 | locus YGL240W, strain doc1, hits give low values 0.963 | locus YGL248W, strain PDE1, hits give low values 1.01 | locus YGL253W, strain hxk2, hits give low values 0.97 | locus YGR135W, strain pre9, hits give low values 0.955 | locus YGR229C, strain SMI1, hits give low values 0.979 | locus YGR252W, strain gcn5, hits give low values 0.994 | locus YHR013C, strain ard1, hits give low values 0.964 | locus YHR027C, strain rpn1, hits give low values 0.971 | locus YHR030C, strain SLT2, hits give low values 0.981 and 0.995 | locus YHR079C, strain IRE1 (second series), hits give low values 0.99 | locus YHR079C, strain IRE1, hits give low values 0.986 | locus YHR094C, strain hxt1, hits give low values 0.993 | locus YHR129C, strain ARP1, hits give low values 0.99 | locus YHR142W, strain chs7, hits give low values 0.967 | locus YHR200W, strain rpn10, hits give low values 0.975 | locus YIL066C, strain RNR3, hits give low values 1 | locus YIL073C, strain SPO22, hits give low values 0.935 | locus YIL125W, strain kgd1, hits give low values 1 | locus YIR030C, strain dcg1, hits give low values 0.987 | locus YJL092W, strain hpr5, hits give low values 0.964 | locus YJL095W, strain BCK1 (second series), hits give low values 0.973 | locus YJL095W, strain BCK1, hits give low values 1.02 and 0.981 | locus YJL115W, strain asf1, hits give low values 0.949 | locus YJL129C, strain trk1, hits give low values 0.972 | locus YJL134W, strain LCB3, hits give low values 0.989 | locus YJL154C, strain vps35, hits give low values 0.959 | locus YJL164C, strain tpk1, hits give low values 0.993 | locus YJL166W, strain qcr8, hits give low values 0.958 | locus YJL168C, strain set2, hits give low values 1 | locus YJL187C, strain SWE1 (second series), hits give low values 1.01 | locus YJR043C, strain POL32, hits give low values 0.998 | locus YJR066W, strain TOR1, hits give low values 0.963 | locus YKL009W, strain mrt4, hits give low values 0.959
